{
  "source": "PubChem BioAssay",
  "note": "Activity calls are given as the source filed them. No rule for the calls is given here.",
  "data": [
    {"target": "Pantothenate synthetase (Mycobacterium tuberculosis (strain ATCC 25618 / H37Rv)) (UniProt P9WIL5)", "sequence (P9WIL5 whole entry, looked up)": "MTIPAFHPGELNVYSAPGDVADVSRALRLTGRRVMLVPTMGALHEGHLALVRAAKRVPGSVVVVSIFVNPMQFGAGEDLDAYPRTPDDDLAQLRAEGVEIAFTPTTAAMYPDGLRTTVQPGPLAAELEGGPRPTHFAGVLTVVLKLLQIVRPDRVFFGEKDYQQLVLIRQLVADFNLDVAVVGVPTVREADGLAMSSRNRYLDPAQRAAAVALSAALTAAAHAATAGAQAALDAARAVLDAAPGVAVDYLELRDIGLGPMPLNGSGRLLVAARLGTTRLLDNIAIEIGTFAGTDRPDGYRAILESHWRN", "experiment": "Recombinant Mtb pantothenate synthetase (PanC) inhibitors, coupled enzyme, confirmatory (AID 375);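 also: 0% = full reaction with vehicle and 100% = no enzyme background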", "details": "coupled enzyme assay; at 10 µM, hits give high values", "values": [
      {"smiles": "Cc1cc(C(=O)CSc2nnc(-c3ccccc3)n2C)c(C)n1C", "inhibition": "0% (inactive)"},
      {"smiles": "COc1ccc(NC(=O)CN(c2ccc(C)cc2)S(C)(=O)=O)c(OC)c1", "inhibition": "4% (inactive)"},
      {"smiles": "O=C1CCC(=O)N1OCCCCOc1ccccc1", "inhibition": "2% (inactive)"},
      {"smiles": "O=S(=O)(Nc1nc2ccccc2nc1NCc1ccco1)c1ccc(Cl)cc1", "inhibition": "0% (inactive)"},
      {"smiles": "CCCCSc1nnc([C@H](C)NC(=O)OC(C)(C)C)o1", "inhibition": "2% (inactive)"},
      {"smiles": "CCCN1C(=O)c2cc(C(=O)O)ccc2C1O", "note": "(stereo not drawn)", "inhibition": "0% (inactive)"},
      {"smiles": "COc1cc(N2C(=O)CSC23C(=O)Nc2ccccc23)cc(OC)c1OC", "note": "(stereo not drawn)", "inhibition": "0% (inactive)"},
      {"smiles": "CC(=O)Nc1cccc(NC(=O)C2CCCN2C(=O)Nc2ccc(C)cc2)c1", "note": "(stereo not drawn)", "inhibition": "0% (inactive)"},
      {"smiles": "CC(C)CCn1c(NCCc2ccccc2)nc2c1c(=O)n(C)c(=O)n2C", "inhibition": "0% (inactive)"},
      {"smiles": "COc1ccc(S(=O)(=O)Nc2ccc(Cl)cn2)c(C)c1C", "inhibition": "1% (inactive)"},
      {"smiles": "O=S1(=O)C=C(Sc2nc3ccccc3s2)c2ccccc21", "inhibition": "0% (inactive)"},
      {"smiles": "Brc1c(NC2=NCCN2)ccc2nccnc12", "inhibition": "0% (inactive)"},
      {"smiles": "COc1ccc(CCNS(=O)(=O)c2ccc3c(c2)CCN3C(=O)CCC(=O)O)cc1OC", "inhibition": "0% (inactive)"},
      {"smiles": "CC(=O)c1cccc(-n2nnnc2SCC(=O)N2CCCC2)c1", "inhibition": "5% (inactive)"},
      {"smiles": "CCn1c(C)cc(=S)c2ccccc21", "inhibition": "9% (inactive)"},
      {"smiles": "Cc1cc(C(=O)Nc2nc3c(s2)CCCC3)cs1", "inhibition": "0% (inactive)"},
      {"smiles": "CC1=Nn2c(nnc2-c2ccccn2)SC1", "inhibition": "7% (inactive)"},
      {"smiles": "COC(=O)c1cc2ccsc2n1Cc1nc(-c2ccc(OC)cc2)oc1C", "inhibition": "9% (inactive)"},
      {"smiles": "COc1ccc2c(c1)C(C)=CC(C)(C)N2C(=O)C(C)N1C(=O)c2ccccc2C1=O", "note": "(stereo not drawn)", "inhibition": "4% (inactive)"},
      {"smiles": "COc1ccccc1N1CCN(C(=O)c2c(-c3c(Cl)cccc3Cl)noc2C)CC1", "inhibition": "0% (inactive)"},
      {"smiles": "CC(C)COC(=O)C1[C@H]2C(=O)N(Cc3cccs3)C[C@]23C=C[C@H]1O3", "note": "(stereo partly drawn)", "inhibition": "1% (inactive)"},
      {"smiles": "Cc1cc(C)c2c(=O)[nH]c(=O)n(Cc3ccccc3)c2n1", "inhibition": "0% (inactive)"},
      {"smiles": "CC1(C)NC(=O)N(CCOc2cccc(Cl)c2Cl)C1=O", "inhibition": "0% (inactive)"}
    ]}
  ]
}
